12-LOX inh: ALOX12 (human) lipoxygenase inhibition; P18054; purified 12hLO, xylenol orange hydroperoxide absorbance; Potency, µM (highest dose often 108 µM), usual class: inhibitors; 1.1% of 580,000 active
Target sequence (P18054 whole entry, looked up): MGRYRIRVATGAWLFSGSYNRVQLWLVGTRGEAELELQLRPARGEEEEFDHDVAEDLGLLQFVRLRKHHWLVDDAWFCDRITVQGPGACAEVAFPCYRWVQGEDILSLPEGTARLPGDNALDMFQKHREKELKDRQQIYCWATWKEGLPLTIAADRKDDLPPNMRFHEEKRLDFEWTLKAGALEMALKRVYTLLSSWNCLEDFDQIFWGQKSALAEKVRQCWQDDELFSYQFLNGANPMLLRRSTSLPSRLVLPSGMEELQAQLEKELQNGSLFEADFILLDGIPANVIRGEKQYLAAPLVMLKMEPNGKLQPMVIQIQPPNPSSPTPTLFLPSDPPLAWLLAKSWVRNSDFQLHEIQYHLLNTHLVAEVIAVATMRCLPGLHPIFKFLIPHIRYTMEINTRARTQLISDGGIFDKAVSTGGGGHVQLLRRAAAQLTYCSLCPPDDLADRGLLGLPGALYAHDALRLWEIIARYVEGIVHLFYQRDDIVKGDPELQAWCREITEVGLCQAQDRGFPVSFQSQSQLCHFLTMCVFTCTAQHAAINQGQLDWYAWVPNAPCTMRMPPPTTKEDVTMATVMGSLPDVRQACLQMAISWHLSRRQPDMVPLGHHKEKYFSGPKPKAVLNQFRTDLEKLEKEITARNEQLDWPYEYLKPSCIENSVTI
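Hydroperoxide product was detected by ferrous iron/xylenol orange as the 573 to 405 nm absorbance ratio. Arachidonic acid at 40 uM (final) was turned over for 30 min at room temperature by 150 nM human 12hLO, pH 7.0 Hepes buffer, after 15 min compound preincubation.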
TDP1 cell CPT: DT40-hTDP1 cell growth loss with CPT. chicken DT40 Tdp1-/-;hTDP1 cells + 20 nM CPT, ATP luminescence, 48 h. Potency, µM (top dose mostly 46.2 µM), most hits filed as inhibitors. 12% of 420,000 active; note: nearly all actives have a fitted effect of over 55% in size
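Chicken DT40 Tdp1-/- cells complemented with human TDP1, 400 cells/well, exposed to compounds plus 20 nM camptothecin for at least 48 h at 37 C; viability read as ATP content by CellTiter-Glo luminescence.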
HT1080 IDH1KD tx: toxicity to HT-1080 IDH1 knockdown cells (counter line) | HT-1080 IDH1 knockdown viability, ATP luminescence, 48 h | Potency, µM (titrated, usually from 46.1 µM), usual class: cytotoxic | 2% of 360,000 active | AID 686971
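After a 2 h attachment period, IDH1KD HT-1080 cells took pin-transferred compound for 48 h at 37 °C; ATP-based luminescence after 10 min room-temperature reagent incubation reported viability.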
DT40 TDP1 no CPT: qHTS for Inhibitors of human tyrosyl-DNA phosphodiesterase 1 (TDP1): qHTS in cells in absence of CPT; 15% of 420,000 active; Potency, µM (top dose mostly 46.2 µM), hits mostly inhibitors; DT40 Tdp1-/- hTDP1 cells, no CPT, ATP luminescence, 48 h; note: nearly all actives have a fitted effect of over 55% in size
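Growth of hTDP1-complemented DT40 Tdp1-knockout cells is measured by ATP luminescence after at least 48 hr compound exposure at 37 °C, with DMSO substituting for the 20 nM CPT used in the parallel screen.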
HT1080-NT tox: kills 2HG-producing HT-1080-NT fibrosarcoma cells; HT-1080-NT fibrosarcoma viability, CellTiter-Glo ATP luminescence, 48 h; Potency, µM (top dose mostly 46.1 µM), usual class: cytotoxic; 1.6% of 360,000 active; AID 686970;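 note: NT is the 2HG producing partner of a matched IDH1 knockdown line; nearly all actives have a fitted effect of over 55% in size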
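750 cells/well, RPMI + 5% FBS; 2 h settle, compound pin-transfer, 48 h at 37 degrees C. CellTiter-Glo 10 min RT, luminescence. Normalized to DMSO and media-only wells.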
IL-1B inflam inh: inflammasome signaling inhibition, IL-1 beta readout; THP-1 LPS/ATP IL-1B secretion, AlphaLISA, 16 h; active compounds read low; 4.7% of 360,000 active; activity change, % at 57.5 µM; in the data active = activity change below about -50%; inconclusive = mostly about -30% to -49%
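THP-1 cells pretreated 1 hr with compounds (up to 57.5 uM final), then stimulated with LPS (250 ng/mL final) plus ATP (1.25 mM final); secreted IL-1B measured by AlphaLISA after 16 hr, decreased signal indicating inhibition.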
Hits are given with their value; - = inactive; ? = inconclusive; . = not tested or not shown; ! = a repeat was not active; [ ] = another dose, or the depositor's remark. The entries come from a sample that favours hits as a whole. Unless noted, calls come from the whole dose curve; as a rule, active = well fitted curve in the direction sought with a large enough effect; inconclusive = small, poorly fitted or top-dose-only effect, or another doubt; inactive = no such curve, though single readings can be large; an effect the other way counts as inactive or inconclusive.

SMILES | 12-LOX inh | TDP1 cell CPT | HT1080 IDH1KD tx | DT40 TDP1 no CPT | HT1080-NT tox | IL-1B inflam inh
Cc1ccc(S(=O)(=O)N2CCN(c3cc4c(cc3[N+](=O)[O-])n(C)c(=O)n4C)CC2)cc1 | - | ? | - | 16.4µM | - | -
COc1ccc(C)cc1NC(=O)CSc1nc(=O)n(Cc2cccnc2)c2c1CCC2 | - | ? | . | 18µM | . | .
CC(=O)c1cccc(NC(=O)c2cc(-c3ccco3)nc3ccccc23)c1 | 28µM | 13µM | - | 18µM | - | -
COc1ccc(NC(=O)c2cc([N+](=O)[O-])ccc2O)cc1 | - | 8.2µM | ? | 5.8µM | 21µM | -
S=c1[nH]nc(CN2CCCCC2)n1Cc1ccccc1 | - | 15µM | ? | 16µM | - | -
CCCCCn1c(NCc2ccccc2OC)nc2ccccc21 | - | ? | . | 21µM | . | .
O=C(/C=C/c1ccccc1)Nc1ccc2c(c1)CCC2 | - | . | . | . | . | .
O=C1NC(Cc2ccc(O)cc2)c2nc3cc(F)c(F)cc3c(=O)n2-c2ncccc21 (centres undefined) | - | - | 21µM | - | ? | -
COc1cc(/C=C(\CCC(=O)O)c2nc3ccccc3s2)ccc1OCC(=O)Nc1c(Cl)cccc1Cl | - | 16µM | - | ? | -[9.24 µM] | -
COc1cccc(Nc2nc3c(S(=O)(=O)c4ccccc4)nnn3c3ccsc23)c1 | - | . | . | . | . | .
C/C(=N\NC(=S)NC1CCCCC1)c1cccs1 | ? | 13µM | - | 10µM | - | -
CC(C)(C)OC(=O)N1CCC(c2c(C(=O)O)cnn2-c2ccc(Cl)cc2)CC1 | ? | - | - | - | - | -
CS(=O)(=O)c1ccc(C(=O)OCC(=O)Nc2cccnc2Cl)cc1[N+](=O)[O-] | . | 6.5µM | ? | 8.2µM | - | -96
Cn1c(=O)n(C)c2cc(S(=O)(=O)NCCc3ccccc3)ccc21 | - | 23µM | - | 23µM | - | -
COc1cccc(/C=N/NC(=S)NCCc2ccccc2)c1OC | ? | ? | - | - | - | -
Cc1c(C(C)C)c(=O)n(-c2ccc(S(=O)(=O)N3CCOCC3)cc2)n1C | - | - | - | - | - | -
COCCNc1ncnc2c1ncn2[C@H]1CN(Cc2ccc3c(c2)OCO3)C[C@@H](CO)O1 | - | - | - | - | - | -
CCOC(=O)C1=C(C)NC(=O)NC1c1ccc([N+](=O)[O-])o1 (centres undefined) | - | ? | - | - | - | -
Cc1c(NC(=O)c2nn(CCO)c(=O)c3ccccc23)c(=O)n(-c2ccccc2)n1C | - | . | . | . | . | .
Cc1ccc(C2Nc3ccccc3-n3c(-c4ccccc4)c4c(=O)n(C)c(=O)n(C)c4c32)cc1 (centres undefined) | - | ? | . | ? | . | .
CCOC(=O)Cc1csc(NC(=O)c2ccc(C)o2)n1 | - | - | - | - | - | -
O=C1OC[C@@H]2CCCN2C(=O)[C@@H](CC(=O)N(CCO)Cc2ccccc2)C/C=C\C[C@H]1Cc1ccc(F)cc1 | - | ? | - | 15µM | - | -
CC(=O)c1cccc(CN(C)CC2CCCN(CCc3ccccc3C)C2)c1 (centres undefined) | - | 16.4µM | - | ? | - | -
COc1cc(NC(=O)CN(c2ccc(C)cc2)S(=O)(=O)c2c(C)noc2C)cc(OC)c1 | - | 18µM | - | 7.3µM | - | ?
Cc1ccc(-n2nc(C)c(C(=O)NCCCN3CCN(c4cccc(Cl)c4)CC3)c2-n2cccc2)cc1 | ? | 8.2µM | . | 5.8µM | . | .
C#CC[N+](C)(C)CCCCCCCC | - | ? | ? | ? | ? | -54.3
